# Results filed as inconclusive are left out. A number with no mark means an inactive call. Calls of active or inactive are those of the source. The call rests on the fitted dose curve; in most records, active means well fitted activation curve with a large enough effect in the repeat runs; inconclusive means weak or mixed curves; inactive means no such curve, though single readings can be large or run the other way.
# Target: Nuclear receptor subfamily 1 group I member 2 (Homo sapiens) (UniProt O75469)
# Assay: Human pregnane X receptor (PXR) small molecule agonists, qHTS assay (AID 1346982); further: nearly all actives have a fitted effect of over 35% in size
# Conditions: PXR-Luc HepG2, CYP3A4 luciferase reporter, 24 h; series mostly up to 92.4 µM; activation: at the top concentration
# Text: National Center for Advancing Translational Sciences [NCATS]
# NIH Chemical Genomics Center [NCGC]
# U.S. Environmental Protection Agency [EPA]
# National Institutes of Environmental Health Sciences [NIEHS]
# National Toxicology Program [NTP]
# The human pregnane X receptor (hPXR) regulates the expression of several drug metabolizing enzymes and induction of these proteins is a major mechanism for developing drug resistance in cancer. One such key enzyme catalyzing the drug metabolism is cytochrome P450 3A4 (CYP3A4). Changes in CYP3A4 expression affect drug metabolism, thereby reducing the therapeutic efficacy and altering toxicological response to a drug and which finally causes adverse drug interaction. To screen Tox21 libraries for compounds that activate hPXR-mediated CYP3A4 gene expression, PXR-Luc HepG2 cells were used.
# PXR-Luc HepG2 cells were dispensed at 2,000 per well in 5uL of assay medium containing 5% charcoal-stripped FBS into white solid bottom 1536-well plates (Corning Life Sciences, Corning, NY) using a Multidrop Combi (Thermo Scientific, Waltham, MA) dispenser. The assay plates were incubated at 37 C and 5% CO2 for 5hr, and then 23nL of compounds dissolved in DMSO and positive control were transferred using a Pintool station (Wako, San Diego, CA). The assay plates were incubated at 37C and 5% CO2 for 24hr. For luciferase read, 4uL of ONE-Glo reagent (Promega Corporation, Madison, WI) was added to each well of the assay plates using Flying Reagent Dispenser (FRD, Aurora Discovery, San Diego, CA) and incubated the assay plates at room temperature for 30min. The luminescence signal was quantified using a ViewLux plate reader (Perkin Elmer, Shelton, CT).
# On the % scale 0 is the no-effect control and ±100 the full control effect; potency means the concentration at half of the fitted maximal effect.
# Nuclear receptor subfamily 1 group I member 2 (Homo sapiens), sequence (O75469 whole entry, looked up): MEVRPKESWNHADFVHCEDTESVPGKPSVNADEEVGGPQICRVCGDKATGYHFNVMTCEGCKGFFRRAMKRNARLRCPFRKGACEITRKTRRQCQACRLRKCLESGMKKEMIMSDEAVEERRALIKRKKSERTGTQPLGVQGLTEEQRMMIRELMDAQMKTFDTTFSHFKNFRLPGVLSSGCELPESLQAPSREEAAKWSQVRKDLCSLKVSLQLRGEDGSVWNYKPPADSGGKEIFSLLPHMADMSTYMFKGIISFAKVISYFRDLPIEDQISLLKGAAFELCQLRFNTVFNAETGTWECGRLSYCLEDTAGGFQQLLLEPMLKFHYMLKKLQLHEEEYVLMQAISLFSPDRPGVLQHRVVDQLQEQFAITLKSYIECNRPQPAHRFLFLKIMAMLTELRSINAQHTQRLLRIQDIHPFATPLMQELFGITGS
SMILES,activation,Potency
CC(CCl)OC(C)CCl (stereo not given),10.4%,–
C[C@@H](O)[C@H]1C(=O)N2C(C(=O)O)=C(S[C@@H]3CN[C@H](CNS(N)(=O)=O)C3)[C@H](C)[C@H]12,–,18.8 µM (active)
O=C(C1CCCCC1)N1CC(=O)N2CCCc3ccccc3C2C1 (stereo not given),–,7.5 µM (active)
COc1ccc(/C=C/c2cc(OC)cc(=O)o2)cc1,–,8.84 µM (active)
CC(C)(Cc1c[nH]c2ccccc12)NCC(O)COc1ccccc1C#N (stereo not given),2.93% [at 42.5 µM],–
CCCCCCCCCCCCCCCCN,-22.1% [at 42.5 µM],–
COc1ccc(/C(C)=C/C(=O)O)c(OC)c1,-2.41% [at 42.5 µM],–
O=C(O)c1c2ccccc2cc2ccccc12,2.78%,–
CC(CC(C#N)(c1ccccc1)C(C)C)N(C)C (stereo not given),22.5% [at 42.5 µM],–
O=C(O)c1cc(C(=O)O)c(C(=O)O)cc1C(=O)O,-0.258%,–
CCCC(=O)OCc1ccccc1,-26.7%,–
O=C(O)c1ccc(O)c(O)c1,17.8%,–
C1=COCCC1,-10.2%,–
Cc1ccc(NC=O)c(C)c1,5.63%,–
CC/C=C\CCO,-2.62%,–
NC(=O)c1ccccc1,-2.12%,–
CC(=O)Nc1cccc(N)c1,-2.27%,–
O=C(O)COCC(=O)O,-6.3%,–
C=CC(C)CCC=C(C)C (stereo not given),7.22%,–
CC(C)CC(C)(C)C,4.68%,–

SMILES,activation,Potency
CCOc1ccc(NC(C)=O)cc1N,–,31.1 µM (active)
N#C[C@@H]1CC(F)(F)CN1C(=O)CNC1CC2CCC(C1)N2c1ncccn1 (stereo not given in full),1.41%,–
OCC(O)c1ccccc1 (stereo not given),1.6%,–
CCCCCCCCC(=O)OCC(C)OC(=O)CCCCCCCC (stereo not given),4.84%,–
CCCCOC(=O)C(C)Oc1ccc(Oc2ccc(C(F)(F)F)cn2)cc1 (stereo not given),-7.54%,–
OCCCO,-9.75%,–
Clc1nc2ccccc2nc1Cl,–,61.8 µM (active)
C[Si](C)(C)O[Si](C)(C)O[Si](C)(C)C,8.13%,–
CC(O)CN (stereo not given),4.85%,–
CCCCC(CC)COCCC#N (stereo not given),6.69%,–
CC1(C)CC(O)CC(C)(C)N1[O],-3.01%,–
Cc1cc(SC2=C(O)C[C@@](CCc3ccc(N)cc3)(C(C)C)OC2=O)c(C(C)(C)C)cc1CO,–,30.6 µM (active)
Cc1ccc(S(=O)(=O)NC(=O)NC2CCCC2)cc1,-13.9% [at 42.5 µM],–
CC(C)(C)c1cc(C=O)cc(C(C)(C)C)c1O,2.46% [at 42.5 µM],–
O=C1c2ccccc2C(=O)C1c1ccc2ccccc2n1,–,1.91 µM (active)
CCCCCCC/C=C/C=O,11.6%,–
CC(=O)Oc1cccc2c1C(=O)c1c(OC(C)=O)cc(C(=O)O)cc1C2=O,-3.59% [at 42.5 µM],–
O=C(O)c1ccc2c(c1)nc(C(=O)NC1CCN(C3CC3)CC1)n2Cc1cc(-c2ccc(Cl)s2)on1,-32.3% [at 19 µM],–
CCCCCO,1.95%,–
CCC[Si](OC)(OC)OC,-0.494%,–
